Experimental data: PubChem BioAssay AID1626 (SRMLSC, 2009)
Out of some 220,000 compounds screened, about 2,000 (0.91%) were called active. About 2% were inconclusive and are not listed. These entries were drawn from the full list. Measured potencies and affinities stand elsewhere. Values without a mark were called inactive. No stated cut-off is given here; in the data, inconclusive means inhibition above about 80% without an active follow-up result; inactive means below that; test concentration not stated here.

Assay: M. tuberculosis H37Rv growth inhibitors, H37Rv strain (AID 1626);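 further: bacteria incubated seven days before Alamar blue readout; 0% = bacteria only wells and 100% = bacteria with antibiotic wells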
Details: stronger effect = higher value, concentration not given here
For `CSc1ccc(/C=C/C(=O)OCC(=O)NC(C)C)cc1`, the inhibition was 0.59%.
With `O=C(Nc1ccccc1)NC1CCN(Cc2ccccc2)CC1` the inhibition was -1.63%.
For `O=C(Cn1c(=O)n(CC2CCCO2)c(=O)c2ccccc21)c1ccccc1` (stereo not drawn), the inhibition was 1.39%.
Work on `O=C(CCCSc1nc2sc3c(c2c(=O)[nH]1)CCC3)NCCO` yielded an inhibition of -2.38%.
Compound `O=C(NNC(=O)c1cccnc1)Nc1ccc(Cl)c(Cl)c1` has an inhibition of -1.69%.
Work on `C=CCn1c(SCn2nnc3ccccc3c2=O)nc2scc(-c3cccs3)c2c1=O` yielded an inhibition of -6.52%.
`COc1cc(CCC(O)CC(=O)CCc2ccccc2)ccc1O` (stereo not drawn) showed an inhibition of -13%.
`O=C(Nc1nn[nH]n1)c1cccc([N+](=O)[O-])c1` showed an inhibition of 2.86%.
`CCOC(=O)CNC(=O)Nc1nnc(-c2ccc(OCC)cc2)o1` showed an inhibition of -3.79%.
`O=C(Nc1nnc(-c2cccnc2)o1)c1cccc([N+](=O)[O-])c1` showed an inhibition of 74.6%.
For `COc1ccc(-c2nnc(-c3ccc(OCC(C)C)cc3)o2)cc1`, the inhibition was -2.52%.
`CC(C)(C)c1cc(NC(=O)COc2ccc(Br)cc2)n(-c2ccccc2)n1` showed an inhibition of -8.73%.
With `COCCCNC(=O)c1ccc(-n2nc(C(F)(F)F)cc2-c2cccs2)cc1` the inhibition was 2.29%.
Work on `CC1=CC(c2ccc(Cl)cc2)n2nc(NS(=O)(=O)c3ccc(C)cc3)nc2N1` (stereo not drawn) yielded an inhibition of -12.5%.
Work on `CC1(C)CC(NC(=S)NC2CC2)CC(C)(C)N1` yielded an inhibition of -4.39%.
`Cc1ccc(Oc2ccc(NC(=O)CCC(=O)OCC(=O)c3cccs3)cc2)cc1C` showed an inhibition of -2.17%.
Compound `O=C(CCCC(=O)OCC(=O)c1cccs1)Nc1ccc(F)cc1` has an inhibition of -9.65%.
With `O=C(c1cccnc1)N1CCC(Oc2ccc(C(=O)N3CCCCO3)cc2)CC1` the inhibition was 4.71%.
For `COCCN(C(=S)Nc1ccc(C)cc1)C(C)c1cccnc1` (stereo not drawn), the inhibition was -5.81%.
With `CCCCCCn1c(CN2CCN(C(=O)OCC)CC2)nc2c1c(=O)n(C)c(=O)n2C` the inhibition was 6.21%.
With `O=C(Oc1ccc(Br)cc1)c1cncc(Br)c1` the inhibition was -0.78%.
With `CCOc1ccc(OC(=O)c2cccnc2)cc1` the inhibition was 1.09%.
In the case of `COc1ccc(OC(=O)c2cccnc2)cc1`, the inhibition is reported as 0.67%.
For `CCCCOc1ccc(OC(=O)c2cccnc2)cc1`, the inhibition was 6.86%.
With `CCCCCCCOC(=O)c1ccc(OC(=O)c2cccnc2)cc1` the inhibition was 8.62%.
With `O=C(Oc1cccc(Br)c1)c1cccnc1` the inhibition was 13.2%.
For `CCCCCCOC(=O)c1ccc(OC(=O)c2cccnc2)cc1`, the inhibition was 74.1%.
`O=C(Oc1ccc([N+](=O)[O-])cc1)c1cncc(Br)c1` gave an inhibition of 10.3%.
With `Cc1cccc(NC(=O)c2sc(Cl)nc2-c2ccccc2)c1` the inhibition was 8.83%.
Work on `COc1cccc(CC2(CO)CCCN(Cc3ccc4c(c3)OCCO4)C2)c1` (stereo not drawn) yielded an inhibition of 4.07%.
In the case of `Cc1nc2cc(Cl)c([N+](=O)[O-])cc2s1`, the inhibition is reported as 7.87%.
`CC(C)Oc1ccc(CCc2nnc(SC(C)C(=O)O)n2-c2ccccc2)cc1` (stereo not drawn) showed an inhibition of 2.62%.
Work on `CCc1ccccc1N1C[C@@]23C=C[C@@H](O2)C(C(=O)OCC(C)C)[C@H]3C1=O` (stereo partly drawn) yielded an inhibition of -0.48%.
Compound `CCCCn1nc2cc(C(=O)N(CC)c3ccc(OC)cc3)ccc2c1OCC` has an inhibition of 0.26%.
`CN(C)c1ccc(C(=S)N2CCN(c3ccc([N+](=O)[O-])cc3)CC2)cc1` gave an inhibition of 9.45%.
With `COc1cc(NS(=O)(=O)c2ccc(NC(C)=O)cc2)ncn1` the inhibition was 6.36%.
`COc1cc(NS(=O)(=O)c2ccc(N)cc2)nc(OC)n1` gave an inhibition of 14.8%.
With `O=C(CCC(=O)OCCCC(F)(F)C(F)(F)F)NC1CCCCC1` the inhibition was -2.21%.
Work on `COc1ccccc1NC(=O)c1[nH]c(C)c(C(C)=O)c1C` yielded an inhibition of -2.28%.
Compound `Cc1nc(-c2ccccc2)sc1C1(C)CC(c2ccc([N+](=O)[O-])cc2)=NO1` (stereo not drawn) has an inhibition of -6.22%.
For `Brc1ccccc1-c1nnc(SCc2nc3ccccc3s2)o1`, the inhibition was 36%.
Work on `CCN(CC)S(=O)(=O)c1cccc(-c2nnc(SCc3nc4ccccc4s3)o2)c1` yielded an inhibition of 2.86%.
With `COc1ccc(/C=C/C(=O)c2ccc(NC(=O)c3cccs3)cc2)cc1OC` the inhibition was 5.93%.
Work on `C/C(=N\NC(=O)CC(C)C)c1ccc(Cl)c(Cl)c1` yielded an inhibition of -0.71%.
In the case of `OC(CNCc1ccc(Cl)cc1)(c1ccccc1)c1ccc(F)cc1` (stereo not drawn), the inhibition is reported as -2.55%.
With `COc1ccc(CNCC(O)(c2ccccc2)c2ccc(Cl)cc2)cc1` (stereo not drawn) the inhibition was -0.19%.
With `Cc1ccc(S(=O)(=O)Nc2c(C)nn(C)c2C)cc1` the inhibition was -3.98%.
Work on `Cc1cc(C)n(C(=O)CCC(=O)Nc2ccc(C)c(C)c2)n1` yielded an inhibition of -4.23%.
Work on `Cc1[nH]c2ccccc2c1NC(=O)CN1CCN(c2cccc(C(F)(F)F)c2)CC1` yielded an inhibition of 8.35%.
For `COc1ccc(-c2ncnc(C(F)(F)F)c2-c2csc(C)n2)c(O)c1`, the inhibition was -3.59%.
Compound `Nc1ccc(OCc2ccccc2)cc1` has an inhibition of 78.2%.
For `O=C(NCc1ccco1)c1ccc(COc2ccc(Cl)cc2)cc1`, the inhibition was 15.4%.
`O=c1c(C(c2ccc(Cl)cc2)c2c(O)nc3n(c2=O)CCCS3)c(O)nc2n1CCCS2` showed an inhibition of -3.6%.
`O=c1c2ccccc2nc2n1CCCS2` gave an inhibition of -15.7%.
In the case of `Cc1sc2nc3n(c(=O)c2c1C)CCCS3`, the inhibition is reported as -3%.
`N#Cc1c(-c2ccc(Cl)cc2)nc2n(c1=O)CCCS2` gave an inhibition of -3.54%.
Compound `COc1ccc(C(=O)NCCNc2ccccc2[N+](=O)[O-])cc1` has an inhibition of -4.94%.
`O=C(COC(=O)Cn1cnc2ccccc21)NCCc1ccc(Cl)cc1` showed an inhibition of -3.57%.
Compound `CC1(C)c2[nH]c3ccccc3c2C[C@@H]2C(=O)N(Cc3ccccc3)C(=O)N21` has an inhibition of 2.35%.
With `Cc1cccc(CN2C(=O)[C@H]3Cc4c([nH]c5ccccc45)C(C)(C)N3C2=O)c1` the inhibition was 17.7%.
`C=CCn1c(=O)c2c(C)c(C)sc2n2c(Nc3ccccc3)nnc12` gave an inhibition of -3.44%.
Compound `O=C(CNc1cccc(Cl)c1)NNC(=S)NCc1ccccc1` has an inhibition of -0.97%.
In the case of `COC(=O)/C=c1/sc2n(c1=O)CCN=2`, the inhibition is reported as -5.21%.
`CSc1ccc(CN2CCCC(CO)(Cc3ccccc3)C2)cc1` (stereo not drawn) showed an inhibition of -4.33%.
Compound `Cc1ccc(OCCn2cnc3sc(C(N)=O)c(C)c3c2=O)cc1` has an inhibition of 11.2%.
`CCn1cnc2sc(C(=O)Nc3ccccc3OC)c(C)c2c1=O` showed an inhibition of 2.12%.
`Cc1c(C(=O)O)sc2ncn(C)c(=O)c12` gave an inhibition of -6.12%.
With `CCn1cnc2sc(C(=O)O)c(C)c2c1=O` the inhibition was -6.48%.
For `Cc1ccc(CC(=O)NCc2ccc3c(c2)OCO3)cc1`, the inhibition was 23.6%.
Work on `O=C(O)C1(P(=O)(c2ccc(Cl)cc2)c2ccc(Cl)cc2)CC1` yielded an inhibition of 1.34%.
In the case of `CCc1ccc(OCC2c3cc(OC)c(OC)cc3CCN2C(=S)NCCOC)cc1` (stereo not drawn), the inhibition is reported as 0.42%.
With `CSc1nnc(CNC(=O)c2ccccc2)n1-c1cccc(C)c1` the inhibition was -0.55%.
For `O=C(O)c1ccccc1N1C(=O)C2C3CCC(C3)C2C1=O` (stereo not drawn), the inhibition was -3.82%.
`CSC1=NCCN1C(=O)c1c(F)cccc1Cl` showed an inhibition of 1.18%.
Work on `Cc1ccc(S(=O)(=O)N2CCOCC2)cc1C(=O)NCc1ccco1` yielded an inhibition of -8.9%.
With `O=C(COc1ccc2ccccc2c1)NCCn1ccc2ccccc21` the inhibition was 9.42%.
`Cc1cc2ccccc2n1CCNC(=O)COc1ccccc1` gave an inhibition of 13.1%.
`Cc1nn(CC(=O)Nc2ccc3c(c2)nc2n3CCN(C3CCCCC3)C2)c(=O)c2ccccc12` showed an inhibition of -1.06%.
`Cc1nn(Cc2ccc(Cl)c(Cl)c2)c(C)c1NC(=O)c1noc2c1CCCCC2` showed an inhibition of -6.28%.
For `Cc1nc(-c2ccccn2)nc(SCC(=O)N2CCOCC2)c1Cl`, the inhibition was 3.81%.
`COc1ccc(C(=O)CSc2nnc3ccc(-c4ccccn4)nn23)cc1` gave an inhibition of 2.65%.
Work on `COc1ccc(C(=O)CSc2nnc(-c3ccccn3)n2Cc2ccco2)cc1` yielded an inhibition of -7.14%.
Compound `CCCc1nc(SCC(=O)c2ccc(F)cc2)c2ccccc2n1` has an inhibition of 8.42%.
`Cc1nc2ccccc2nc1SCC(=O)c1ccccc1` showed an inhibition of 8.55%.
For `Cn1c(SCC(=O)c2ccc(F)cc2)nc2cccnc21`, the inhibition was 3.26%.
In the case of `Cc1ccc(NC(=O)COC(=O)c2ccc([N+](=O)[O-])o2)cc1S(=O)(=O)N1CCCCC1`, the inhibition is reported as 8.45%.
`O=C1c2ccccc2C(=O)N1CN(C(=O)c1ccccc1)c1ccc(O)cc1` showed an inhibition of -0.6%.
Work on `Cc1cccnc1CCNC(=O)CCc1nnc(-c2ccccc2)o1` yielded an inhibition of 5.3%.
`CCCN1CCN(C(=O)c2ccc(Sc3ccc(C)cc3)c(NC(C)=O)c2)CC1` showed an inhibition of 3.99%.
Work on `CC(C)(C)c1ccccc1OCCN1CCCC1` yielded an inhibition of -0.65%.
`CC(C)(C)c1ccccc1OCCCCN1CCCC1` showed an inhibition of 6.1%.
In the case of `CNC(=O)NC(=O)COC(=O)c1ccc(-n2c(C)ccc2C)cc1`, the inhibition is reported as 20.2%.
`CCOc1ccc(NC(=O)CSc2nnc(C3CC3)n2C)cc1` gave an inhibition of 27.2%.
`Cc1ccc(S(=O)(=O)N(CCCO)Cc2cc3c(C)ccc(C)c3[nH]c2=O)cc1` showed an inhibition of -4.12%.
With `c1ccc(CC2CCN(c3nc4ccccc4n4nnnc34)CC2)cc1` the inhibition was 12.1%.
For `c1ccc(CN2CCN(c3nc4ccccc4n4cnnc34)CC2)cc1`, the inhibition was 6.21%.
`O=C(Nc1cccc(C(F)(F)F)c1)C1CCCN1S(=O)(=O)c1cccc2cccnc12` (stereo not drawn) gave an inhibition of -8.3%.
In the case of `CCCNC(=O)c1ccc2c(=O)c(O)c(-c3ccc(OC)cc3)[nH]c2c1`, the inhibition is reported as -8.43%.
